PAX8 inh HTS: inhibitors of PAX8-driven TPO luciferase reporter, primary screen, RMG-I cells, single concentration; inhibition, % at 12.6 µM; actives 1.2% (n = 360,000); SteadyGlo, 24 h;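 active = mean replicate inhibition at least 60% with every replicate also reaching 60%; inconclusive = only one of the two criteria is met; inactive = mean below 60% and not all replicates reaching 60%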;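 also: luciferase light reporting Pax8 driven TPO promoter activity; plate controls were median of neutral control wells for no effect and mitoxantrone controls for full effect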
EWS-Fli inh: EWS/Fli-driven NR0B1 reporter inhibitors, primary screen, A673 cells, NR0B1 luciferase, luminescence, MLPCN library; actives 0.67% (n = 350,000); inhibition, % at 12.6 µM; viability-normalised; AID 651661, 2012;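 active = mean inhibition of at least 50% after viability correction, with every replicate also passing that limit; inconclusive = mean reaches 50% but only one of two replicates passes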;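 also: firefly luciferase signal divided by Alamar Blue viability fluorescence both relative to DMSO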
miR122 inh: miR-122 Renilla sensor signal increase in Huh7, primary screen, miR-122 inhibitor project, cell-based, single point, plate reader. Huh7 miR-122 Renilla luciferase sensor, 48 h; neutral wells = 0, positive control = 100. AID 602342, 2012. activation (reporter increase), % at 12.5 µM. actives 0.3% (n = 340,000);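 active = mean replicate activation score at least 90 and every replicate individually at or above 90; inconclusive = only one of the two criteria met; inactive = neither criterion met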;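 also: higher luciferase means less miR-122 activity so hits act as miR-122 inhibitors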
INS-1E GSIS act: GLuc luminescence reporter in INS-1E cells, primary screen for activators of glucose-dependent secretion of insulin. INS-1E GLuc reporter insulin secretion, 2-3 h. activation, % at 16.6 µM. actives 0.61% (n = 370,000). AID 743287, 2014;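 active = lowest replicate activation of at least 40%, so every replicate reaches that level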;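 also: 0% = median of neutral control wells and 100% = median of IBMX positive control wells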
Env fusion inh: inhibitors of HIV-1 Env-driven cell-cell fusion, primary screen, HeLa-JRFL effector, CEM21 target cells, luciferase | actives 1.1% (n = 360,000) | AID 651610, 2012 | inhibition, % at 12.3 µM;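 active = mean replicate inhibition score of at least 50 and every replicate individually at or above 50; inconclusive = only one of the two criteria met; inactive = mean below 50 and not all replicates reaching 50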;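 also: 0% = plate neutral controls and 100% = maraviroc near 300 nM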
Statin myotox sup: suppressors of statin myotoxicity in C2C12 myotubes, primary screen, cell-based, single point, plate reader | C2C12 myotubes + simvastatin, ATP luminescence, 48 h; scaled: DMSO 0, geranylgeraniol control 100 | rescue of ATP level, % at 7.49 µM | actives 0.78% (n = 330,000);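 active = mean ATP rescue above about 67%, or every replicate alone reaching that limit, limit read from the data, passing the limit was not always enough; inconclusive = no clear call, values can overlap the other calls; inactive = mean under the limit and some replicate under it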;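 also: myotubes were challenged with 10 µM simvastatin during compound exposure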
* marks the source's active call; other numbers are inactive results; ? = inconclusive; nt = no result shown; [ ] = another dose, or the depositor's remark. A selection: hits, their analogues and other compounds. The true share with any hit is near 3.1%.

SMILES	PAX8 inh HTS	EWS-Fli inh	miR122 inh	INS-1E GSIS act	Env fusion inh	Statin myotox sup
CC(=O)c1nn(-c2ccc(Br)cc2)cc1C(=O)c1ccccc1	-1	nt	nt	54*	-116	nt
Cc1noc(C)c1S(=O)(=O)N(C)C[C@@H]1Oc2ccc(NS(=O)(=O)c3cccs3)cc2CC(=O)N([C@@H](C)CO)C[C@H]1C	-1	-7	-5[16.7 µM]	-13	2[16.7 µM]	-3
Cc1cc2c(c(=O)n1CCN(C)C)C(c1ccc(Br)cc1)C(C#N)=C(N)O2 (configuration not stated)	nt	nt	nt	15	nt	-11
COC(=O)c1ccc(C)c(-n2c(=O)n(Cc3ccccc3)c(=O)c3[nH]cnc32)c1	-28	2	nt	44*	7	?
COCCNC(=O)C[C@H]1CC[C@H]2[C@@H](COc3ccc(NC(=O)Nc4ccccc4)cc3C(=O)N2C)O1	-3	-27	0[16.7 µM]	11	-3[16.7 µM]	-1
CC(=O)N(C)C[C@H]1Oc2ncc(C#Cc3cccc(F)c3)cc2C(=O)N([C@@H](C)CO)C[C@@H]1C	nt	-2	-1[16.7 µM]	1	14[16.7 µM]	-4
COC(=O)c1sc(N)c(C(=O)OC)c1CSc1nnc(-c2ccccc2Cl)n1C	nt	nt	104*	nt	-1	49
CCCOc1ccc(Cn2cnc3ccccc32)cc1	nt	nt	5	-51	60*	7
CC(NNC(=S)N1CCCCCC1)c1ccc2ccccc2n1 (configuration not stated)	81*	3	nt	-10	69*	nt
C[C@H]1CN([C@@H](C)CO)C(=O)Cc2cc(NC(=O)CCC(F)(F)F)ccc2O[C@@H]1CN(C)Cc1ccc(C(=O)Nc2ccccc2N)cc1	24	-2	nt	12	nt	nt
COc1ccc(CN2CC3(C2)CN(C(=O)Nc2ccc(F)cc2)[C@@H](CO)c2[nH]c4cc(OC)ccc4c23)cc1	nt	-3	nt	-26	nt	nt
CCCCOC(=O)Cn1c(=O)n(CC(=O)OCCCC)c2ccccc21	nt	nt	0	-12	nt	25
Cc1cccc(NCc2ccccc2)c1	-29	1	1	95*	-15	nt
CN(CCOc1ccccc1)CCOc1ccccc1	3	0	-5	18	1	-8
O=C(NCc1ccccc1)C(c1ccco1)N1CCN(C(=O)C2CCCO2)CC1 (configuration not stated)	12	-1	nt	-10	12	nt
Nc1nc(=O)n(C2OC(CO)C(O)C2O)cc1F (configuration not stated)	33	45	-4	nt	62*	-9
Cc1noc(C)c1S(=O)(=O)N(C)C[C@H]1Oc2ccc(NC(=O)Nc3ccc(F)cc3)cc2CC(=O)N([C@@H](C)CO)C[C@H]1C	-23	2	17[16.7 µM]	-17	46[16.7 µM]	-19
CCOC(=O)c1cc(=O)n2[nH]c(-c3ccc(C)cc3)cc2n1	nt	nt	7	nt	nt	-24
C[C@@H]1CN([C@H](C)CO)C(=O)c2cccc(NC(=O)c3ccc(-c4nccs4)cc3)c2O[C@@H]1CN(C)C(=O)Nc1cccc2ccccc12	-13	-4	-5[16.7 µM]	2	-117[16.7 µM]	80*
CCOc1ccc2oc(C(=O)N(C)CC(=O)Nc3ccc(OCC)c(OCC)c3)c(C)c2c1	5	-2	0	-7	-1	7
Cc1cn(CC(C)C)c(=O)n(-c2ccccc2)c1=O	nt	2	0	51*	2	5
COc1ccc2c3c([nH]c2c1)[C@H](CO)N(C(=O)c1ccccc1)CC31CN(S(=O)(=O)c2cccs2)C1	nt	4	nt	26	nt	nt
O=S(=O)(c1ccc(N=C2NN=C(c3cc(F)ccc3F)CS2)cc1)N1CCOCC1	90*	37	-4	-12	?	nt
Cc1ccc(C)c(S(=O)(=O)N2CCN(C(=O)c3ccc4ccccc4n3)CC2)c1	31	6	nt	-28	nt	3
O=S(=O)(N[C@H]1CC[C@@H](CCn2cc(-c3cccc(F)c3)nn2)O[C@@H]1CO)c1ccccc1	6	15	nt	-10	10[16.7 µM]	0
SMILES	PAX8 inh HTS	EWS-Fli inh	miR122 inh	INS-1E GSIS act	Env fusion inh	Statin myotox sup
C[C@H]1CN([C@@H](C)CO)C(=O)c2cc(Br)cnc2O[C@H]1CN(C)S(=O)(=O)c1ccccc1	nt	-9	5[16.7 µM]	4	43[16.7 µM]	15
Cc1ccccc1-c1ccc([C@@H]2[C@H](CO)N3CCCCN(S(=O)(=O)Cc4ccccc4)C[C@@H]23)cc1	-24	57*	4[16.7 µM]	-16	nt	-10
CCOc1ccc(N(C(=O)Cn2nnc3ccccc32)C(C(=O)NC(C)(C)CC)c2cccn2C)cc1 (configuration not stated)	nt	nt	-3	nt	nt	-3
O=C(c1cccs1)N(Cc1cc2ccccc2[nH]c1=O)c1ccccc1	nt	nt	nt	-12	nt	nt
Cn1nnnc1Sc1ncnc2scc(-c3cccc(F)c3)c12	105*	29	2	22	-27	-29
C[C@H](CO)N1C[C@H](C)[C@H](CN(C)CC2CCCCC2)OCCCC[C@H](C)Oc2ccc(NC(=O)Nc3ccccc3)cc2C1=O	97*	22	-19[16.7 µM]	-11	-7[16.7 µM]	nt
Cc1ccc(/C=N/n2nnnc2N)o1	6	nt	-16	nt	-144	1
C[C@H](CO)N1C[C@H](C)[C@H](CN(C)C)OCCCC[C@H](C)Oc2ccc(NC(=O)Nc3ccc4c(c3)OCO4)cc2C1=O	-28	-5	-2[16.7 µM]	-7	25[16.7 µM]	-12
CSc1cccc(NS(=O)(=O)c2cc(Br)cnc2N)c1	3	-27	106*	-52	-2	0
COc1ccc(Cn2c(SCc3ccc(C)cc3)nc3cc(OC)c(OC)cc3c2=N)cc1Cl	109*	nt	-38	nt	122*	-23
COc1ccc2c(c1)CCc1c(C(=O)Nc3cc(C)n(Cc4ccc(Cl)cc4)n3)noc1-2	nt	nt	-1	47*	9	nt
COc1ccc(S(=O)(=O)N(C)C[C@@H]2OCCCC[C@@H](C)Oc3ccc(NC(=O)CCCN(C)C)cc3C(=O)N([C@H](C)CO)C[C@H]2C)cc1	6	-5	-3[16.7 µM]	-11	-19[16.7 µM]	nt
C=CCNC(=O)[C@@H]1[C@H]2C(=O)O[C@H](c3ccccc3)[C@H](c3ccccc3)N2[C@H](c2ccccc2OCCO)[C@@]12C(=O)N(C(=O)OCCOC)c1ccc(C#CC3(O)CCCCCC3)cc12	71*	14	nt	nt	-43[16.7 µM]	nt
CCC(=O)Nc1ccc2c(c1)C(=O)N(C)[C@@H]1CC[C@H](CC(=O)N3CCc4ccccc4C3)O[C@H]1CO2	-3	-5	3[16.7 µM]	7	11[16.7 µM]	16
CCCC#Cc1ccc2c(c1)O[C@@H](CN(C)C(=O)C1CCCCC1)[C@H](C)CN([C@H](C)CO)S2(=O)=O	nt	19	19[16.7 µM]	-10	62*[16.7 µM]	-77
O=C(O)CCCc1ccc2c(c1)CCc1ccccc1-2	-34	63*	nt	12	63*	6
Cc1ccc(S(=O)(=O)NCCC(C)C)cc1[N+](=O)[O-]	10	-23	232*	-10	13	-9

Assay outcomes as filed in PubChem BioAssay.
